{
  "source": "PubChem BioAssay (Tox21)",
  "note": "“And” between values parts separate entries of the source, which are not always exact repeats. Identical values can stand only once. Inconclusive results are not listed. A call without a number means that no potency is given here. Some compounds were tested as several samples or in several runs, with calls that do not always agree. The source made the active and inactive calls. Calls follow the shape of the dose curve; as a rule, active = well fitted cell-killing curve with a large enough effect in the repeat runs; inconclusive = weak or mixed curves; inactive = no such curve, though single readings can be large or run the other way. Potency is read from the fitted curve at half-maximal effect.",
  "data": [
    {"assay": "qHTS assay to identify small molecule agonists of the peroxisome proliferator-activated receptor delta (PPARd) signaling pathway - cell viability counter screen (AID 743211); also: nearly all actives have a fitted effect of over 55% in size", "conditions": "PPARd-bla HEK293H viability, CellTiter-Glo luminescence, 17 h; series mostly up to 62.6 µM; activity change, negative = cytotoxicity: at the top concentration", "from_the_text": "U.S. Tox21 Program National Center for Advancing Translational Sciences [NCATS] NIH Chemical Genomics Center [NCGC] U.S. Environmental Protection Agency [EPA] National Institutes of Environmental Health Sciences [NIEHS] National Toxicology Program [NTP] U.S. Food and Drug Administration [FDA] Tox21 Assay Overview: The peroxisome proliferator-activated receptors (PPARs) are lipid-activated transcription factors of the nuclear receptor superfamily with three distinct subtypes namely PPAR alpha, PPAR delta (PPARd) and PPAR gamma. All these subtypes heterodimerizes with Retinoid X receptor (RXR) and have different physiological functions. […] To identify the compounds that activate PPAR-delta signaling, GeneBLAzer PPAR delta UAS-bla HEK293H cell line (Invitrogen, Carlsbad, CA, USA) containing a beta-lactamase reporter gene under the control of an Upstream Activator Sequence (UAS) was used to screen the Tox21 compound library. The cytotoxicity of the Tox21 compound library against the PPARd-bla cell line was tested in parallel by measuring the cell viability using CellTiter-Glo assay (Promega, Madison, WI) in the same wells.\nTox21 Assay Protocol Summary: PPARd-bla cells were dispensed at 3000 cells/6uL/well in 1536-well black wall/clear bottom plates using a Multidrop Combi (Thermo Fisher Scientific, Waltham, MA) dispenser. After the assay plates were incubated at 37 C and 5% CO2 for 5 h, 23 nL of compounds dissolved in DMSO, positive controls or DMSO only was transferred to the assay plate by a Pintool station (Kalypsys, San Diego, CA). The assay plates were incubated at 37C for 17 h. After 1 uL of LiveBLAzerTM B/G FRET substrate was added using a Bioraptr Flying Reagent Dispenser (FRD) workstation (Beckman Coulter, Indianapolis, IN, USA), the plates were incubated at room temperature for 2 h, and fluorescence intensity was measured by an Envision plate reader (PerkinElmer, Shelton, CT). For cell viability readout that measures cytotoxicity, 3 ul/well of CellTiter-Glo reagent was added into the assay plates using a Bioraptr FRD. After 30 min incubation at room temperature, the luminescence intensity in the plates was measured using a ViewLux plate reader (PerkinElmer).", "values": [
      {"smiles": "Nc1ccc(-c2ccccc2)cc1", "Potency": "inactive"},
      {"smiles": "C1=Cc2cccc3cccc1c23", "Potency": "inactive"},
      {"smiles": "COP(=O)(OC)OC", "Potency": "inactive"},
      {"smiles": "CCC(=O)O[C@H]1CC[C@H]2[C@@H]3CCC4=CC(=O)CC[C@]4(C)[C@H]3CC[C@]12C", "Potency": "49 µM (active) and inactive"},
      {"smiles": "O=C(Nc1ccc(Br)cc1)c1cc(Br)cc(Br)c1O", "Potency": "6.14 µM (active) and 2.45 µM (active) and 8.41 µM (active)"},
      {"smiles": "O=C1C=CC(=O)C=C1", "Potency": "inactive"},
      {"smiles": "CC(C)=CC1C(C(=O)OCc2coc(Cc3ccccc3)c2)C1(C)C", "note": "(stereo not given)", "Potency": "inactive"},
      {"smiles": "CCOCN(C(=O)CCl)c1c(C)cccc1CC", "Potency": "41.2 µM (active)"},
      {"smiles": "S=C1NCCN1", "Potency": "inactive"},
      {"smiles": "Oc1c(Cl)c(Cl)c(Cl)c(Cl)c1Cl", "activity change, negative = cytotoxicity": "-3.42% (inactive)"},
      {"smiles": "CC(C)(OOC(C)(C)c1ccccc1)c1ccccc1", "Potency": "inactive"},
      {"smiles": "Oc1cc(Cl)ccc1Oc1ccc(Cl)cc1Cl", "Potency": "20 µM (active) and 15 µM (active)"},
      {"smiles": "C=CCN(CC=C)C(=O)C(Cl)Cl", "Potency": "inactive"},
      {"smiles": "N[C@@H](Cc1ccc(N(CCCl)CCCl)cc1)C(=O)O", "Potency": "inactive"},
      {"smiles": "CC(C)NC(C)C", "Potency": "inactive"},
      {"smiles": "CC(O)CCO", "note": "(stereo not given)", "Potency": "inactive"},
      {"smiles": "CC(C)N(C(=O)SCC(Cl)=C(Cl)Cl)C(C)C", "Potency": "inactive"},
      {"smiles": "C=C(C)C(=O)OCC1CO1", "note": "(stereo not given)", "Potency": "inactive"},
      {"smiles": "O=C(O)CC[N+](=O)[O-]", "Potency": "inactive"},
      {"smiles": "Nn1cnnc1", "Potency": "inactive"},
      {"smiles": "CCOc1cc(C=O)ccc1O", "Potency": "inactive"},
      {"smiles": "Cc1ccc(N)c(N)c1", "Potency": "inactive"},
      {"smiles": "CCC(C)c1ccc(O)cc1", "note": "(stereo not given)", "activity change, negative = cytotoxicity": "1.04% (inactive)"},
      {"smiles": "O=P(O)(O)CCCl", "Potency": "inactive"},
      {"smiles": "C#C[C@]1(O)CC[C@H]2[C@@H]3CCC4=CC(=O)CC[C@]4(C)[C@H]3CC[C@@]21C", "Potency": "inactive"},
      {"smiles": "C=CCc1ccc(OC)cc1", "activity change, negative = cytotoxicity": "8.34% (inactive)"},
      {"smiles": "COC(=O)c1sccc1S(=O)(=O)NC(=O)Nc1nc(C)nc(OC)n1", "Potency": "inactive"},
      {"smiles": "c1ccc(NNc2ccccc2)cc1", "Potency": "inactive"},
      {"smiles": "O=[N+]([O-])c1cccc2ccccc12", "Potency": "inactive"},
      {"smiles": "CCCCN(CC)c1c([N+](=O)[O-])cc(C(F)(F)F)cc1[N+](=O)[O-]", "activity change, negative = cytotoxicity": "4.16% [at 81.1 µM] (inactive)"},
      {"smiles": "Nc1ccncc1", "Potency": "inactive"},
      {"smiles": "COP(=S)(OC)Oc1ccc([N+](=O)[O-])cc1", "Potency": "inactive"},
      {"smiles": "CCN(CC)N=O", "Potency": "inactive"},
      {"smiles": "c1ccc(P(c2ccccc2)c2ccccc2)cc1", "Potency": "inactive"},
      {"smiles": "C[C@]12CCC(=O)C(O)=C1CC[C@@H]1[C@@H]2CC[C@]2(C)C(=O)CC[C@@H]12", "Potency": "inactive"},
      {"smiles": "CCOP(=S)(OCC)O/N=C(\\C#N)c1ccccc1", "Potency": "inactive"},
      {"smiles": "CCCCC(CC)COC(=O)Cl", "note": "(stereo not given)", "Potency": "inactive"},
      {"smiles": "CCCCNC(=O)n1c(NC(=O)OC)nc2ccccc21", "Potency": "inactive"},
      {"smiles": "CCCCCCCCCCCOC(=O)c1ccccc1C(=O)OCCCCCCCCCCC", "Potency": "inactive"},
      {"smiles": "c1ccc(-c2cccc(-c3ccccc3)c2)cc1", "activity change, negative = cytotoxicity": "9.43% (inactive)"}
    ]}
  ]
}
